# Test results reported in PubChem BioAssay AID1662 (Broad Institute, 2009).
# Out of some 300,000 compounds screened, about 4,000 (1.3%) were called active. Many of the other results were omitted from the sample, so actives are more common in it than they were. A number with no mark means an inactive call.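 How the source made its calls: active means mean replicate score, as percent of positive control median, at least 50; inconclusive means mean below 50 but one replicate at or above 50; inactive means mean and every replicate below 50.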
# Assay: S. pyogenes SKKanGAS growth inhibitors in kanamycin, primary screen, streptokinase expression inhibitor project, SKKanGAS strain, BacTiter-Glo luminescence (AID 1662);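 further: strain carries kanamycin resistance gene driven by streptokinase promoter and grows in 40 µg/ml kanamycin; loss of luminescence reflects streptokinase promoter inhibition or plain growth inhibition; 0% = median of DMSO wells and 100% = positive control at its reference dose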
# Details: 6 h, at 7.5 µM, hits give high values
row,Structure (SMILES),inhibition
1,CCCn1c(=N)n(CC(=O)c2ccc(Cl)c(Cl)c2)c2ccccc21,2.77%
2,CCCCCC(O)c1cccc(OCc2ccc3ccccc3n2)c1 (stereo not given),15.6%
3,O=C(NC(=S)Nc1ccc(NC(=O)c2cccs2)cc1)c1ccc([N+](=O)[O-])cc1,6.3%
4,O=C(CN1C(=O)/C(=C/c2ccccc2F)Sc2ccccc21)NCc1cccnc1,-8.35%
5,CC(=O)N(CN1C(=O)C2C3C=CC(C3)C2C1=O)c1cccc(Cl)c1 (stereo not given),-0.219%
6,CC1CN(C(=S)Nc2ccccc2F)CC(C)O1 (stereo not given),-2.73%
7,COC(=O)C1(C)NC(c2ccc(C)cc2)C2C(=O)N(c3ccc(F)cc3)C(=O)C21 (stereo not given),0.707%
8,O=[N+]([O-])/C=C/c1ccc2c(ccn2Cc2ccccc2)c1,81% (active)
9,COc1ccc(N2CCN(CCCNC(=O)C3CCN(S(=O)(=O)N4CCOCC4)CC3)CC2)cc1,0.276%
10,O=C(O)c1cccc(S(=O)(=O)Nc2ccc(O)cc2Sc2nc3ccccc3s2)c1,8.92%
11,O=C1c2ccccc2S(=O)(=O)c2cc(N3CCN(c4ccccn4)CC3)ccc21,14.1%
12,CC1CCc2[nH]c3ccc(C(=O)N(C)CC(=O)Nc4cccc(F)c4)cc3c2C1 (stereo not given),-8.76%
13,CCOC(=O)CC(NC(=O)C1c2ccccc2Oc2ccccc21)c1ccc(C)cc1 (stereo not given),5.34%
14,N#Cc1ccc(Oc2cc(C(F)(F)F)nc(-c3ccccn3)n2)cc1,-2.81%
15,O=C(Nc1cn(-c2ccccc2)nc1-c1ccccc1)c1ccccc1,-2.24%
16,Cc1ccc(C(=O)O)cc1NC(=O)c1ccc(Cn2nc(C)c(Cl)c2C)o1,5.19%
17,c1ccc2sc(NN=C3CCCC3)nc2c1,18.5%
18,CC(C)=N/N=C1/NC(=O)C(Cc2ccccc2)S1 (stereo not given),0.633%
19,N#CCSc1nc2ccc(N3CCOCC3)cc2c(=O)n1CCc1ccccc1,71.7% (active)
20,O=C(NNC(=S)NCc1ccco1)C(c1ccccc1)c1ccccc1,12.9%

row,Structure (SMILES),inhibition
1,Cc1ccc(C)c(NC(=S)NNC(=S)Nc2ccc(C(C)C)cc2)c1,51.2% (active)
2,Cc1ccc(OCc2n[nH]c(=S)n2-c2ccc(C)cc2)cc1,-0.726%
3,O=C(CCNC(=O)c1ccc(Br)cc1)NCCCc1ccccc1,-14.7%
4,CCOc1ccccc1NC(=O)Cn1nnc(C(=O)NCc2cccs2)c1N,-0.164%
5,COc1ccc(Cl)cc1N(CC(=O)N1CCCCC1)S(C)(=O)=O,-8.05%
6,CC1(C)SC2C(NC(=O)COc3ccccc3)C(=O)N2C1C(=O)O (stereo not given),102% (active)
7,CCc1c(C)c2ccc(OC3CCCCC3=O)cc2oc1=O (stereo not given),-6.62%
8,Cc1ccc(C2(c3ccc(C)cc3)NC(=O)N(Cc3c(C)noc3C)C2=O)cc1,4.44%
9,Cc1noc(C)c1CSCC(=O)Nc1nc2ccc(Oc3ccccc3)cc2s1,51.3% (active)
10,CN(C(=O)CN1C(=O)NC(C)(CCc2ccccc2)C1=O)c1ccccc1 (stereo not given),-1.34%
11,COc1cc2ccccc2cc1C(=O)N(CCN(C)C)c1nc2c(F)cccc2s1,0.17%
12,Cc1ccc(C(=O)N/N=C\c2cc(Br)c(Br)o2)cn1,6.13%
13,O=C(c1cccs1)C1C(c2ccc(Br)cc2)NC(=S)NC1(O)C(F)(F)F (stereo not given),-1.18%
14,O=C(Nc1ccccc1F)c1ccccc1-c1ccc(C(F)(F)F)cc1,-10.9%
15,CC(NS(=O)(=O)c1ccc(Br)cc1)C(=O)NCC1CCCO1 (stereo not given),-0.664%
16,CCOC(=O)C1=C(CCc2ccccc2)NC(=O)NC1c1ccc2ccccc2c1 (stereo not given),19.2%
17,Cc1ccc2nnn(Cc3cccc(C(C)(C)C)c3O)c2c1,11.4%
18,Cc1ccc(N=C2SCCCN2C(=O)c2cccc(N3C(=O)CCC3=O)c2)cc1Cl,1.34%
19,CN1CCN(C2Cc3ccc(Cl)cc3Sc3ccc(F)cc32)CC1 (stereo not given),68.7% (active)
20,CN(C)CCN(Cc1ccccc1)S(=O)(=O)c1csc(C(N)=O)c1,-1.24%

row,Structure (SMILES),inhibition
1,Cc1ccc(C(=O)NC(=S)Nc2ccccc2C)cc1,-6.14%
2,CC(C)(C)NC(=O)CN(C(=O)c1ccc(Cl)nc1)c1cccc2ccccc12,-17.5%
3,O=C(NC1CCCCC1)c1cc([N+](=O)[O-])ccc1N1CCOCC1,3.56%
4,CCN(CC)C(=O)CS(=O)CC(=O)Nc1cc(OCCOC)c(Cl)cc1Cl (stereo not given),0.17%
5,N=c1c2c(-c3ccccc3)c(-c3ccccc3)oc2ncn1Cc1ccco1,63.5% (active)
6,Cc1ccc(NC2=C(Cl)C(=O)OC2OC(=O)c2ccccc2C)cc1 (stereo not given),66% (active)
7,CC(C)Cc1oc(C(=O)O)cc1CN,4.13%
8,CCOc1ccccc1/C=N/Nc1nc2ccccc2o1,2.09%
9,CCOC(=O)c1c(-c2ccccc2)oc2cc(Br)c(O)c(C=O)c12,56.9% (active)
10,COc1ccccc1CCC(=O)OCC(=O)N1CCN(S(=O)(=O)c2ccc(C)cc2C)CC1,-9.85%
11,Cc1c(C(N)=O)sc2ncn(CCOc3ccccc3)c(=O)c12,2.66%
12,COc1cccc2c(N/N=C/c3ccco3)cc(C)nc12,-8.63%
13,CCC(=O)Nc1nc2ccccc2n1Cc1ccccc1C,61.8% (active)
14,O=C(NC1CCN(C(=S)NCc2ccco2)CC1)c1ccc(F)cc1,13.3%
15,CCN1CCN(C(=O)N(Cc2ccc(Cl)cc2)S(=O)(=O)c2ccc(C)cc2)CC1,-0.707%
16,NC(=O)c1nnsc1-c1ccc(-c2snnc2C(N)=O)cc1,2.07%
17,CC1Cn2c(nnc2-c2cccs2)S1 (stereo not given),-5.31%
18,O=C(NNc1ccccc1Cl)C(O)(c1cccc(C(F)(F)F)c1)c1cccc(C(F)(F)F)c1,98.2% (active)
19,CCCCCCOc1ccc(OC(=O)c2cccnc2)cc1,-1.41%
20,CCc1cc(=O)oc2c(C)c(OCC(=O)N3CC[C@@]4(O)CCCC[C@H]4C3)ccc12,-5.4%
